Measured values as given in the supplement of paper PMC4166925.
± gives the standard deviation of the averaged measurements. Over roughly 33,000 sequences, “E-score (dimensionless, -0.5 to 0.5)” has its median near -0.049; the highest 2% begin near 0.37. Many of the other results were omitted from the sample, so the highest values are more common in it than they were.

System: T1, PmTbr T-box DNA-binding domain (GST fusion)
T1 sequence: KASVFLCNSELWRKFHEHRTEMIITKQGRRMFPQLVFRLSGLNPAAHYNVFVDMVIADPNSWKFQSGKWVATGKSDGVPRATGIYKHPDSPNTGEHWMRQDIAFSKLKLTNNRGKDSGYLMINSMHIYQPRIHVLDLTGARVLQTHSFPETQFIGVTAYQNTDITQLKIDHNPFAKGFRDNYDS
Experiment: PBM E-score of 8-mer (E-score (dimensionless, -0.5 to 0.5)); Tbr is Tbrain of the sea star Patiria miniata (Pm) or the sea urchin Strongylocentrotus purpuratus (Sp); higher = stronger binding preference
Settings: the construct has about 5 more residues each side
Procedure: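 Universal protein-binding microarray (Agilent AMADID 016060, 60-bp probes with a 35-bp variable region) incubated with 200 nM GST-fused Patiria miniata Tbr T-box DNA-binding domain (residues 272-466) in PBS pH 7.5. Scored for every ungapped 8-mer (given with its reverse complement) by the Universal PBM Analysis Suite as E-score (modified Wilcoxon-Mann-Whitney enrichment, range -0.5 to 0.5; >0.45 counts as bound) and Z-score of median probe intensity. Two replicate arrays (datasets 1 and 2).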

| Sequence | PBM E-score of 8-mer |
| --- | --- |
| GCTTCACC | 0.0106 ± 0.012 |
| TCTTGTCA | 0.207 ± 0.023 |
| CACCTTGG | 0.45511 ± 0.00014 |
| TCCCAGCA | 0.0248 ± 0.11 |
| ATGCTAAC | 0.0631 ± 0.061 |
| CCGGTGAG | 0.0229 ± 0.12 |
| GAATTGTC | 0.184 ± 0.0043 |
| CTGTCATC | 0.141 ± 0.036 |
| AACCTCAC | 0.219 ± 0.015 |
| ATCACACC | 0.4877 ± 0.0026 |
| AGTCATCG | -0.153 ± 0.0094 |
| CACCTCTC | 0.419 ± 0.023 |
| TCCTATAA | -0.189 ± 0.068 |
| ACTTGTTA | 0.372 ± 0.044 |
| AGGGTGGC | 0.191 ± 0.011 |
| CACCTTGA | 0.383 ± 0.017 |
| CGAACAGC | 0.0465 ± 0.011 |
| AAGGTGCT | 0.441 ± 0.0066 |
| AGTTGCGC | 0.0703 ± 0.035 |
| AATCTCAT | -0.0261 ± 0.042 |
| GGCTTCAA | -0.121 ± 0.014 |
| CTGTTAGA | 0.118 ± 0.0087 |
| ACCTGGGG | 0.0226 ± 0.0096 |
| GCGCTAAC | 0.4144 ± 0.0034 |
| CACAAGTG | 0.367 ± 0.0037 |

| Sequence | PBM E-score of 8-mer |
| --- | --- |
| AACACAGC | 0.0601 ± 0.048 |
| CAACACCA | 0.392 ± 0.015 |
| CAGCGATA | 0.0152 ± 0.0054 |
| CAGGCGTA | -0.0498 ± 0.043 |
| CTTTCACC | 0.14 ± 0.034 |
| GGGTGGGA | 0.237 ± 0.011 |
| AAGTGATA | 0.37 ± 0.025 |
| GCATCAAC | 0.0651 ± 0.026 |
| ACGCGCGA | 0.3693 ± 0.0027 |
| GAGAAAAC | 0.0669 ± 0.12 |
| AGAGTTGA | 0.0684 ± 0.016 |
| CTTAACAA | 0.201 ± 0.041 |
| ATCACAAA | 0.0643 ± 0.013 |
| ACCTCACC | 0.261 ± 0.028 |
| CTCGCACC | 0.4721 ± 0.0042 |
| ACCCTCAA | 0.0906 ± 0.052 |
| AAGGTGAT | 0.424 ± 0.021 |
| GGCACCGA | -0.0859 ± 0.03 |
| CGCCTGTC | 0.303 ± 0.026 |
| TCACACAA | 0.414 ± 0.015 |
| AACACCTG | 0.472 ± 0.0011 |
| TGCTCCAA | -0.162 ± 0.04 |
| AAGATGGA | -0.228 ± 0.058 |
| GGTTCTTA | -0.0403 ± 0.11 |
| CACTATAC | 0.132 ± 0.073 |

| Sequence | PBM E-score of 8-mer |
| --- | --- |
| ACTTCGAC | 0.14 ± 0.024 |
| AGAGGTTC | -0.124 ± 0.022 |
| CCCCTTAG | -0.195 ± 0.0038 |
| TACTTAGA | 0.0947 ± 0.0054 |
| AACGTGTA | 0.156 ± 0.04 |
| AAACTACT | 0.0819 ± 0.0066 |
| CGGTGTGC | 0 ± 0.12 |
| CGACACGA | 0.183 ± 0.071 |
| CGGGCAAG | -0.0794 ± 0.036 |
| CGCTCACC | 0.0475 ± 0.083 |
| TCCGCACA | 0.104 ± 0.058 |
| CTGTCAAC | 0.338 ± 0.011 |
| AACCTTCA | -0.149 ± 0.083 |
| CAGACACC | 0.355 ± 0.0066 |
| CACACTCC | 0.402 ± 0.016 |
| CAGATGTC | -0.0861 ± 0.049 |
| CGTGTGAC | 0.4054 ± 0.0011 |
| ATATAGCG | 0.0197 ± 0.053 |
| CGCGACAC | 0.375 ± 0.02 |
| GGCGACCC | -0.0415 ± 0.017 |
| AAGTGCTG | 0.283 ± 0.0071 |
| GTTGTCGA | 0.241 ± 0.021 |
| GAGTGAGA | 0.334 ± 0.017 |
| CCCGACAG | 0.11 ± 0.0062 |
| GAGACCTA | -0.16 ± 0.033 |

| Sequence | PBM E-score of 8-mer |
| --- | --- |
| GCGGTAAC | -0.0299 ± 0.029 |
| GATAGCAA | 0.202 ± 0.052 |
| ATGTCAGA | -0.162 ± 0.069 |
| ACACCTGC | 0.461 ± 0.017 |
| CTAGGTGC | 0.403 ± 0.008 |
| TAACACTA | 0.382 ± 0.0057 |
| ATGACACG | 0.312 ± 0.017 |
| GACACGGC | 0.187 ± 0.038 |
| GGGTCTGA | -0.157 ± 0.028 |
| GCCGCTGA | -0.113 ± 0.074 |
| CCTTCCAC | 0.0992 ± 0.017 |
| GCGTCACA | 0.307 ± 0.014 |
| AAACCTGA | 0.0859 ± 0.12 |
| ATAACGCC | 0.237 ± 0.023 |
| CCCCTAGG | -0.0463 ± 0.05 |
| ACATTAGG | 0.0856 ± 0.037 |
| AGTTACCC | -0.0906 ± 0.018 |
| CACCTCTA | 0.44129 ± 0.00038 |
| AATGACAT | -0.101 ± 0.054 |
| AAGAATGT | -0.0657 ± 0.011 |
| CCGTGTCA | 0.236 ± 0.0063 |
| AAAGTGAT | 0.299 ± 0.012 |
| AGGGGAGG | -0.223 ± 0.07 |
| ACTAGGTG | 0.425 ± 0.012 |
| CTCAACAC | 0.321 ± 0.029 |

| Sequence | PBM E-score of 8-mer |
| --- | --- |
| CTGTCAAG | 0.2006 ± 0.0012 |
| AATGCGAT | 0.024 ± 0.0098 |
| AACCTAAG | -0.12 ± 0.084 |
| CAGATGCG | -0.135 ± 0.048 |
| AAAGTGAC | 0.392 ± 0.012 |
| GACACTTA | 0.3962 ± 0.0036 |
| AATAGGTA | -0.0644 ± 0.018 |
| GAGGTGCA | 0.367 ± 0.0099 |
| AGTGAGAG | 0.312 ± 0.022 |
| ACCGACCC | 0.00535 ± 0.068 |
| GTGCTAGA | 0.382 ± 0.0098 |
| ACTCGCAC | 0.4 ± 0.0077 |
| ATTGCAGC | -0.0944 ± 0.071 |
| TAGTGTCA | 0.395 ± 0.027 |
| AAAGGTAT | -0.0701 ± 0.061 |
| CACTAAGA | 0.0202 ± 0.013 |
| ACACATTG | 0.39 ± 0.017 |
| CGAGGGCA | -0.019 ± 0.015 |
| AAAGGTCA | -0.303 ± 0.043 |
| CCCTCTCG | 0.0695 ± 0.027 |
| AGTCACCC | -0.0493 ± 0.13 |
| CGGTAAAG | -0.102 ± 0.037 |
| ACGTGATG | 0.137 ± 0.028 |
| ACAGATGA | 0.00068 ± 0.05 |
| GGGTGATA | 0.368 ± 0.0085 |

| Sequence | PBM E-score of 8-mer |
| --- | --- |
| CTTCGCCC | -0.0791 ± 0.096 |
| GCCACCCC | 0.208 ± 0.0084 |
| GTGTTACA | 0.386 ± 0.013 |
| ACACATTA | 0.264 ± 0.008 |
| ACCATTAA | -0.0404 ± 0.015 |
| AGGTTTGG | -0.19 ± 0.043 |
| GAGTCTAC | -0.282 ± 0.068 |
| CACCGTCC | 0.0123 ± 0.0021 |
| AGAGTGTA | 0.0538 ± 0.058 |
| AAACCCGG | -0.207 ± 0.0074 |
| CCACATTA | 0.126 ± 0.0023 |
| AAGGTGGG | 0.221 ± 0.026 |
| GCCTTTCA | -0.0251 ± 0.074 |
| GCGAGAAA | 0.356 ± 0.034 |
| AGTGTGCC | 0.125 ± 0.0018 |
| ATTCCCAG | -0.25 ± 0.009 |
| AGTTGTTG | 0.195 ± 0.0086 |
| GTGTGCCA | 0.237 ± 0.025 |
| CGCACTTA | 0.293 ± 0.022 |
| AACCTCGG | -0.124 ± 0.033 |
| GCGCACCA | -0.0144 ± 0.01 |
| AGAGTTGC | 0.0099 ± 0.0045 |
| GGCGAATA | 0.0105 ± 0.026 |
| GGTTCATA | 0.0267 ± 0.028 |
| ACGCGACG | 0.237 ± 0.016 |

| Sequence | PBM E-score of 8-mer |
| --- | --- |
| GACCTTGC | -0.145 ± 0.021 |
| AGGGGGTG | 0.316 ± 0.027 |
| AGCCATAG | -0.0194 ± 0.015 |
| ATTCGCGA | 0.389 ± 0.0025 |
| ACAGTAAC | 0.186 ± 0.054 |
| AAAGGTGT | 0.478 ± 0.0057 |
| CACCTCTG | 0.4165 ± 0.00058 |
| GCAAAGGA | -0.229 ± 0.021 |
| CCGCCCCA | -0.155 ± 0.064 |
| GGGCGCAA | 0.0355 ± 0.036 |
| AACACGAT | 0.291 ± 0.018 |
| GCCGACCC | -0.256 ± 0.038 |
| GGGTGCCA | 0.426 ± 0.011 |
| ACAACACC | 0.435 ± 0.023 |
| ATGGCACG | 0.189 ± 0.041 |
| ATGTCATA | -0.187 ± 0.0068 |
| AGTGCGTA | 0.146 ± 0.048 |
| GTGTGTCA | 0.348 ± 0.02 |
| AACCCTGA | -0.108 ± 0.0053 |
| CTTCCACA | 0.151 ± 0.069 |
| AACACGTC | 0.399 ± 0.021 |
| GCGGTGTA | -0.136 ± 0.021 |
